Nrf2 block – blocks Nrf2 signaling | A549 ARE-Fluc reporter, luciferase luminescence, 18-24 h | Potency, µM (doses to about 46 µM), hits mostly inhibitors | hit rate 2.1% among 360,000 | AID 504444; further: nearly all actives have a fitted effect of over 60% in size
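Concentration-response testing used A549 ARE_Fluc cells at 5000 cells/well. Following an 18-24 h compound incubation, viability was read by fluorescence (Ex 405/Em 525) and luciferase output by luminescence.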
ERG Ets-DNA blk – inhibitors of human ERG Ets domain-DNA interaction. fluorescence polarization, His-ERG Ets domain / labelled DNA. Potency, µM (titrated, usually from 76.9 µM), most hits filed as inhibitors. hit rate 0.028% among 370,000. AID 624246; active means well fitted inhibition curve with a large enough effect in the polarisation, with a control signal flat; inconclusive means small, poorly fitted or top-dose-only effect, or effect the other way, or a change in a side signal; inactive means no such curve, though single readings can be large or run the other way; the % refers to the polarisation;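 further: polarization taken with two DNA probes labelled with fluorescein and Texas red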
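His-tagged ERG Ets domain (1 uM in the protein solution; 300mM KCl, 50mM Tris-HCl, 1mM EDTA, 1mM DTT, pH 7.5) received compound, then a probe mix of 5 nM fluorescein-DNA and 100nM Texas-615-DNA. Fluorescence polarization was read for both dyes.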
Nrf2 activator – activators of Nrf2 (ARE) signaling; AREc32 ARE-luciferase reporter (MCF7-derived line), luminescence, 24 h; AID 624171; Potency, µM (top dose mostly 46.1 µM), hits mostly activators; hit rate 0.31% among 410,000; further: nearly all actives have a fitted effect of over 65% in size
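Steps: seed AREc32_Fluc cells (1000/well, 5% FBS OPTI-MEM); incubate overnight at 37 deg C; add 23 nL compound; incubate 24 hr; add Steady-Glo; hold 30 min RT; read luminescence.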
A549 tox-1 – kills or reduces viability of A549 cells in Nrf2 counter-screen; Potency, µM (series often up to 46 µM), actives largely listed as inhibitors; hit rate 0.16% among 390,000; A549 ARE-Fluc cells, CellTiter-Fluor viability, 18-24 h
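A549 ARE-Fluc cells in 5% FBS OPTI-MEM, 5000 cells/well, rested 2 h then exposed to compounds in concentration-response for 18-24 h at 37 °C. Viability by CellTiter-Fluor fluorescence (Ex 405/Em 525) after 30 min; luciferase luminescence (BugLite, 15 min, RT) read afterwards.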
12-LOX inh – blocks human arachidonate 12S-lipoxygenase. Potency, µM (titrated, usually from 108 µM), actives largely listed as inhibitors. purified 12hLO, xylenol orange hydroperoxide absorbance. hit rate 1.1% among 580,000
Target sequence (P18054 whole entry, looked up): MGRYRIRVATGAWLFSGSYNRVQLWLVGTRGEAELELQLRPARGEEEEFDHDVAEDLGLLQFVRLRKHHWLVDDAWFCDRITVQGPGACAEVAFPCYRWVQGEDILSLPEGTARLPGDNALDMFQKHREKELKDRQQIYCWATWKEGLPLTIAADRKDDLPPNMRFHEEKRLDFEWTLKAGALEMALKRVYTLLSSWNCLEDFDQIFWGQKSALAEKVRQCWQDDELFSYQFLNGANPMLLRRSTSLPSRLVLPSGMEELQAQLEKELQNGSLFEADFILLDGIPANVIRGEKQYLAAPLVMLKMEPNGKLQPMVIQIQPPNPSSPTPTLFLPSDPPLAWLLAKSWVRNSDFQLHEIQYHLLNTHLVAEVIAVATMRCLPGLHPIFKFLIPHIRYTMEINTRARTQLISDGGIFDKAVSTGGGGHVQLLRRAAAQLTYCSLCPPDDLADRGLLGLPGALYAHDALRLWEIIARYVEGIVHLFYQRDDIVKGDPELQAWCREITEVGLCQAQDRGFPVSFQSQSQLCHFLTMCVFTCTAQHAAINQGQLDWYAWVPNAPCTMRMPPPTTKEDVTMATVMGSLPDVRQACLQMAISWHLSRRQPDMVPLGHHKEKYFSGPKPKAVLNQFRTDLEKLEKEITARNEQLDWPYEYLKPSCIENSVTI
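Hydroperoxide product was detected by ferrous iron/xylenol orange as the 573 to 405 nm absorbance ratio. Arachidonic acid at 40 uM (final) was turned over for 30 min at room temperature by 150 nM human 12hLO, pH 7.0 Hepes buffer, after 15 min compound preincubation.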
LDHA inh – inhibitors of human lactate dehydrogenase A; P00338; purified LDHA, NADH/diaphorase-resazurin fluorescence; stronger effect = lower value; activity change, % (values are at about 110 or 230 µM); hit rate 0.15% among 480,000; AID 1347041; in the data active means activity change below about -30%; inconclusive means mostly about -25% to -30%
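Human LDH5 (2 nM) was incubated with 0.06 mM NADH and 0.2 mM pyruvate for 5 min at room temperature in Tris pH 7.4. Remaining NADH was coupled through diaphorase/resazurin, and resorufin fluorescence was read at 0 and 20 min.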
FLuc counter 3 – counter-screen for Nrf2 inhibitors: firefly luciferase enzyme inhibition | shares compounds with Nrf2 block | Potency, µM (series often up to 57.5 µM), usual class: inhibitors | purified firefly luciferase, luminescence inhibition | hit rate 4% among 1,400; further: nearly all actives have a fitted effect of over 65% in size
A549 tox-2 – toxic to A549 ARE-Fluc cells in Nrf2 counterscreen. shares compounds with Nrf2 block. A549 ARE-Fluc cells, cytotoxicity counterscreen. Potency, µM (highest dose often 46.1 µM), actives largely listed as inhibitors. hit rate 2% among 1,400;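 further: cells exposed to compounds for 18 to 24 hours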
ARE-Fluc inh – reduces Nrf2 ARE reporter signal in A549 cells | hit rate 74% among 1,400 | A549 ARE-firefly luciferase reporter, luminescence | shares compounds with Nrf2 block | Potency, µM (highest dose often 46.1 µM), hits mostly inhibitors; further: nearly all actives have a fitted effect of over 65% in size
Hits are given with their value; i = inactive; ? = inconclusive; nt = no result shown; [ ] = another dose, or the depositor's remark. Compounds with a hit are over-represented: about 2.7% of the library has one in this group of screens. Unless noted, the call rests on the fitted dose curve; in most records, active means well fitted curve in the direction sought with a large enough effect; inconclusive means small, poorly fitted or top-dose-only effect, or another doubt; inactive means no such curve, though single readings can be large; an effect the other way counts as inactive or inconclusive.

SMILES	Nrf2 block	ERG Ets-DNA blk	Nrf2 activator	A549 tox-1	12-LOX inh	LDHA inh	FLuc counter 3	A549 tox-2	ARE-Fluc inh
Cc1oc(-c2ccccc2F)nc1CSCC(=O)N1CCN(c2ccccc2)CC1	7.3µM	i	i	i	i	i	i	i	12µM
CCOC(=O)N1CCC(NC(=O)c2cc(C(=O)Nc3cccc(C(F)(F)F)c3)ccc2CO)CC1	5.8µM	i	i	?	i	i	i	i	16µM
CCOc1ccc(S(=O)(=O)NCc2ccncc2)cc1NC(=O)c1ccccc1F	2.6µM	i	i	i	i	i	i	i	?
Cc1oc(=O)c(NC(=O)c2ccccc2)cc1C(=O)c1ccccc1	i	i	?	nt	?	i	nt	nt	nt
Cc1ccc(Nc2c(-c3ccccn3)nc3cccc(C)n23)cc1	6.5µM	i	i	?	?	i	i	?	5.2µM
Cc1ccc(NC(=O)CSc2nn(-c3ccccc3)c(=S)s2)cc1S(=O)(=O)N(C)C	5.8µM	i	i	?	i	i	i	i	7.3µM
CC(=O)c1sc2c(c1OC(=O)c1ccc(Cl)cc1Cl)c(=O)n(-c1ccccc1)c(=S)n2-c1ccccc1	3.3µM	i	i	?	i	i	i	?	nt
CN(c1ccc(C(=O)N2CCN(Cc3ccc4c(c3)OCO4)CC2)cc1)S(=O)(=O)c1ccccc1	6.5µM	i	i	i	i	i	i	i	9.2µM
CCOC(=O)c1c(Nc2ccc(Cl)cc2)sc(/C=C2\C=Nc3ccccc32)c1O	1.5µM	i	i	i[1.84 µM]	i	i	i	?	4.1µM
CC(C)Oc1ccc(C(=O)OC(C)C(=O)NC2CCCCC2C)cc1 (configuration not stated)	i	i	i	i	i	i	nt	nt	nt
CCc1cc(=O)oc2cc(OS(=O)(=O)c3cccc(C(F)(F)F)c3)ccc12	nt	nt	nt	nt	?	i	nt	nt	nt
Oc1ccccc1C(Nc1nccs1)c1ccc2cccnc2c1O (configuration not stated)	5.8µM	i	i	?	i	i	i	i	13µM
Fc1ccccc1-c1nnc2n1N=C(c1ccc(OC(F)F)c(OCC3CC3)c1)CS2	i	nt	i	i	i	i	nt	nt	nt
Cc1ccc(C(C)(C)C)cc1S(=O)(=O)N1CCC(C(=O)N2CCN(c3ccc(O)cc3)CC2)CC1	9.2µM	i	i	i	?	i	?	i	nt
CC(C)CCCCCCCCCCCCC(=O)NCC(=O)NC1C(O)C(O)C(Nc2ncnc3nc[nH]c23)OC1C(O)CO (configuration not stated)	0.058µM	i	i	0.73µM	i	i	i	?	0.013µM
Cc1ccccc1NC(=O)c1nc2ccccc2nc1Cl	nt	nt	nt	nt	i	i	nt	nt	nt
CC(C)Cn1c(SC(C)C(=O)Nc2ccc3c(c2)OCCO3)nc2ccccc2c1=O (configuration not stated)	i	nt	i	i	i	i	nt	nt	nt
CCOc1ccccc1Oc1c(C)oc2cc(OC(=O)c3ccc4c(c3)OCO4)ccc2c1=O	nt	nt	nt	nt	i	i	nt	nt	nt
O=C(Nc1ccc(N2CCOCC2)c2nonc12)C1CCCC1	?	i	i	i	i	i	nt	nt	nt
COc1cc(/C=C(/C#N)C(=O)c2ccccc2)cc(Br)c1O	nt	nt	nt	nt	?	i	nt	nt	nt
CN(C(=O)c1cccc(NC(=O)Cc2cccc([N+](=O)[O-])c2)c1)C1CCC1	?	i	i	i	?	i	nt	nt	nt
Cc1cc(C)nc(SCc2ccc(C(=O)NNC(=O)Nc3cccc(Cl)c3)cc2)n1	9.2µM	i	i	?	i	i	i	?	15µM
CC(C)[N+](C)(CCOC(=O)C1c2ccccc2Oc2ccccc21)C(C)C	5.17µM	?	i	i	i	i	i	i	4.61µM
Cc1ccc2oc(C(=O)Nc3c(C)cccc3C)cc(=O)c2c1	nt	nt	nt	nt	i	i	nt	nt	nt
Cc1ccc(C(=O)NCc2cccc(C(F)(F)F)c2)cc1S(=O)(=O)N1CCCCC1	3.7µM	i	i	i	i	i	i	i	?

Source: PubChem BioAssay (National Center for Advancing Translational Sciences (NCATS))
